Source: PubChem BioAssay (Emory University Molecular Libraries Screening Center)
This excerpt belongs to a sample that is enriched for hits.
14-3-3 PPI – 14-3-3 gamma protein interaction modulation. P61981. FP, 14-3-3gamma / TMR-pS259-Raf peptide binding. inhibition, % at 40 µM. 0.19% of 160,000 active; in the data active means inhibition above about 30%;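 further: 0% = protein plus tracer without compound and 100% = blank with tracer alone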
Target sequence (P61981 whole entry, looked up): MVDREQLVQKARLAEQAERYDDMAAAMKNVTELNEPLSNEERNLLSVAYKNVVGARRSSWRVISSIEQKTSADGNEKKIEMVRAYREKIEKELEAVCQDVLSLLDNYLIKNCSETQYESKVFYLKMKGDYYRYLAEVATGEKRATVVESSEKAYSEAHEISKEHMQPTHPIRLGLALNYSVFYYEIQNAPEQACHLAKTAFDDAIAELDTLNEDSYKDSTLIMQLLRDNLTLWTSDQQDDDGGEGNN
Numbers without * were called inactive.

SMILES	14-3-3 PPI
Oc1ccc(Cl)cc1N=Cc1ccc(OCc2ccccc2)cc1	-7
CCOc1ccc(NC(=O)CS(=O)(=O)c2cn(Cc3ccc(F)cc3)c3ccccc23)cc1	4
CCN(CC)C(=O)C1c2cc(OC)c(OC)cc2C(=O)N(C)C1c1ccc(OC)c(OC)c1 (stereo not drawn)	-5
Cc1c(C(=O)Nc2cccc(C(F)(F)F)c2)cccc1[N+](=O)[O-]	-3
CC(=O)N1c2ccc(S(=O)(=O)CCC(=O)Nc3ccc(Br)cc3C)cc2CC1C (stereo not drawn)	-11
CCOC(=O)c1ccc(NC(=O)c2cc(OC)cc(OC)c2)cc1	-4
Cn1c(=O)c(=O)n(C)c2cc(S(=O)(=O)NC3CCCCCC3)ccc21	-2
CC(Oc1cc2oc(=O)c3c(c2cc1Cl)CCCC3)C(=O)O (stereo not drawn)	-5
COc1cccc2c1C(=O)c1c(O)c3c(c(O)c1C2=O)C[C@@](O)(C(=O)CO)C[C@@H]3O[C@H]1C[C@H](N)[C@H](O)[C@H](C)O1	57*
CN(CC(=O)N1CCN(c2ccccc2Cl)CC1)S(=O)(=O)c1cccs1	-5
CCOc1ccc([N+](=O)[O-])cc1C1Nc2ccccc2-c2nnc(SC)nc2O1 (stereo not drawn)	38*
COc1ccccc1NC(=O)c1cc2ccccc2c(C=Nc2ccc(NC(C)=O)cc2)c1O	73*
CCOC(=O)C1=C(C)N=C2SC(C)C(=O)N2C1c1ccc(OC(C)=O)cc1 (stereo not drawn)	-29
CCCSc1nnc2c(n1)OC(c1cc(OC)c(O)c(OC)c1)Nc1ccccc1-2 (stereo not drawn)	-9
C=C(C)c1cccc(C(C)(C)NC(=O)Nc2ccccc2F)c1	-9
C=CCN1C(=O)C(C(=O)N(Cc2ccccc2)Cc2ccccc2)C2CC1(C)Oc1ccccc12 (stereo not drawn)	-2
CC(Cc1ccc(O)c(O)c1)C(C)Cc1ccc(O)c(O)c1 (stereo not drawn)	60*
Cc1ccc(C)c(Nc2ccc([N+](=O)[O-])c3nonc23)c1	34*
COc1ccc(-c2noc(CCC(=O)NCc3ccc(C)o3)n2)cc1	-9
O=C1c2ccccc2C(=O)c2c(Br)cccc21	-2
COc1ccc([N+](=O)[O-])cc1NC(=O)c1sc2ncn(CC(=O)N3CCCCC3C)c(=O)c2c1C (stereo not drawn)	1
O=C1CC(c2ccccc2C(F)(F)F)c2ccccc2N1 (stereo not drawn)	2
O=C1c2ccccc2C(=O)c2c(I)cccc21	3
COC(=O)Cn1cnc2sc(C)c(C)c2c1=O	-3
Oc1ccccc1C=Nc1ccccc1-c1nc2ccccc2s1	-13
SMILES	14-3-3 PPI
Cc1cc(N2CCOCC2)nc2ccc(NC(=O)CCC(=O)N3CCCc4ccccc43)cc12	-5
CC1CCCCN1S(=O)(=O)c1ccc2[nH]c(=O)cc(C(=O)NCCN3CCN(c4ccccc4F)CC3)c2c1 (stereo not drawn)	-41
COc1ccc(CNC(=O)c2sc(=S)n3c2[nH]c(=O)c2ccccc23)cc1	-40
CSc1ccccc1N=Cc1nc(-c2ccccc2)oc1O	3
Cc1cc(NS(=O)(=O)c2ccc(NC(=O)CCN3C(=O)c4ccccc4C3=O)cc2)no1	-10
Cc1cc(NS(=O)(=O)c2ccc(NC(=O)CCC(=O)O)cc2)no1	37*
O=C(CN(Cc1ccccc1)S(=O)(=O)c1ccc(Br)cc1)NCc1ccncc1	-2
CCCSc1nnc2c(n1)OC(c1ccsc1)Nc1ccc(Br)cc1-2 (stereo not drawn)	-65
Cc1cc(C)c2c(c1)c(C)cc1nnnn12	3
COC(=O)Cn1cc(C(=O)C2CC2)c2ccccc21	50*
Cc1cc(Cl)ccc1NC(=O)CN(Cc1ccccc1)S(=O)(=O)c1ccc(Br)cc1	0
CC1CCCN(C(=O)Cc2c(C(=O)O)[nH]c3ccccc23)C1 (stereo not drawn)	7
CC1CCCC(C)N1C(=O)c1ccc2c(c1NCCO)C(=O)c1ccccc1C2=O (stereo not drawn)	-268
CC1=C(C(=O)OCCOc2ccccc2)C(c2cccc([N+](=O)[O-])c2)NC(=O)N1C (stereo not drawn)	-2
Cc1ccc(N=Cc2cc(Cl)cc([N+](=O)[O-])c2O)c(O)c1	-52
COc1ccccc1NC(=O)COc1cccc(Cl)c1	1
O=C(C[n+]1ccc2ccccc2c1)c1ccccc1	45*
O=C(CN(Cc1ccccc1)S(=O)(=O)c1ccc(F)cc1)NCc1ccccc1	3
O=C(Nc1ccccc1F)c1ccc(N2CC3CC(C2)c2cccc(=O)n2C3)c(NC(=O)c2ccccc2Cl)c1 (stereo not drawn)	-8
O=C(O)c1ccc(N2C(=O)C3C4CCC(C4)C3C2=O)cc1 (stereo not drawn)	-4
COc1ccc(Br)cc1CN1CCCC(C(=O)N2CCC(Cc3ccccc3)CC2)C1 (stereo not drawn)	-8
COC(=O)C1=CN(C)C=C(C(=O)OC)C1c1cccc(OC)c1OC	-4
CCSC1(SCC)N=C(N)C2(C#N)C(c3ccccc3)NC(C)=C(C)C12C#N (stereo not drawn)	-6
CSC1=NC(=Cc2ccc(N(C)C)cc2)C(=O)S1	125*
O=C(CCNC(=O)Cn1ccc2ccccc2c1=O)NCc1cccs1	-4
SMILES	14-3-3 PPI
COc1ccc(N2CCN(CCNC(=O)c3cccn4c(=O)c5cc6ccccc6cc5nc34)CC2)cc1	179*
Fc1ccccc1C1C=C(c2ccc(Br)s2)Nc2nc3ccccc3n21 (stereo not drawn)	-107
Cc1ccc(C(=O)NCC(C)(C)O)cc1	67*
NC(=O)c1c(NC(=O)c2ccc(Cl)cc2)sc2c1CCCC2	40*
COc1ccc(-n2c(=O)[nH]cc(C(=O)Nc3ccc4c(c3)OCCO4)c2=O)cc1	-10
CCOC(=O)C1=C(C)N(c2ccccc2)C(=S)NC1c1ccc(Cl)cc1 (stereo not drawn)	-6
COc1ccc(NC(=O)CSc2nc3c(c(=O)n2-c2ccc(C)cc2)SCC3)cc1	-19
CCCNC(=O)C(=O)Nc1cccc(Cl)c1C	13
CCSc1nnc2c(n1)OC(c1ccc(OC3CCCC3)cc1)Nc1ccccc1-2 (stereo not drawn)	26
O=C(Nc1ccc2c(c1)OCO2)C1CCN(S(=O)(=O)c2ccccc2)CC1	-14
COc1ccc(CNC(=O)Cn2cc3c(n2)CCCCC3)cc1	2
O=C(CCCn1c(=O)[nH]c2cc(Cl)ccc2c1=O)N1CCN(C(=O)c2ccco2)CC1	-5
CCc1ccc(Nc2cc(C(=O)O)c3ccccc3n2)cc1	-3
C=CCn1c(SCC(=O)NCCN2CCOCC2)nc2sc3c(c2c1=O)CCC3	-8
CCN1C(=O)C(O)(CC(=O)c2ccc(C)cc2)c2cc(Br)ccc21 (stereo not drawn)	-13
Cc1ccc2cc3cc(C(=O)N4CCN(c5ccc(F)cc5)CC4)oc3nc2c1	67*
O=C(CSc1ccc2c3c(cccc13)C(=O)c1ccccc1-2)Nc1ccccc1	-95
CCOc1ccc(N(C)S(=O)(=O)c2ccc3[nH]cc(C(=O)NCc4ccccc4)c(=O)c3c2)cc1	-12
O=C(NCc1ccc(F)cc1)C(Sc1ccccc1)c1ccccc1 (stereo not drawn)	-1
Oc1c(-c2ccc(F)cc2)c2nc3ccccc3nc2c2ccccc12	53*
COc1ccc(Cl)cc1NC(=O)C1=C(C)NC(=S)NC1c1ccccc1OC (stereo not drawn)	1
CCOC(=O)c1c(C)n(-c2ccccc2)c2c1cc(OC(C)=O)c1ccccc12	16
Cn1c(=O)c(NC2CCCCC2)c2c3c(cccc31)C(=O)c1ccccc1-2	32*
Cc1cccc(C2C=C(c3ccc(Br)s3)Nc3nnnn32)c1 (stereo not drawn)	48*
CCCSc1nnc2c(n1)OC(c1cc3c(cc1Cl)OCO3)Nc1ccccc1-2 (stereo not drawn)	-50
CCCOC(=O)c1ccc(NC(=O)c2cccs2)cc1	1
COc1ccc(C2=NN(c3ccccc3)C(c3ccc(OC)cc3)C2)cc1 (stereo not drawn)	-34
